H9c2 TAG inh – reduces triacylglycerol accumulation in H9c2 cells | 0.66% of 230,000 active | Nile Red lipid (TAG) fluorescence; cells loaded with 200 µM oleic acid | inhibition, % at 12.5 µM;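 active = pattern-corrected inhibition of lipid staining of at least 50% with the nuclear-stain viability signal not falling by more than 50%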;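 note: 0% = DMSO wells and 100% = triacsin C control wells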
MIN6 prolif-1 – induces beta-cell replication in MIN6 cells; proliferation, % at 10 µM; 0.29% of 330,000 active; AID 2380; MIN6 cells proliferation, ATPlite luminescence, 48 h; cells starved in 0.2% serum; 100% = growth in 10% serum;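 active = compounds whose signal lies at least 3.5 SD above the mean of all wells on their plate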;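 note: 0% = DMSO-treated cells in low-serum medium and 100% = 10% serum control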
CHT allo act – allosteric activators of human choline transporter CHT | B-score at 10 µM | 0.49% of 310,000 active | AID 488977 | CHT-expressing cells, membrane potential dye, choline EC20; hits give high values; LV-AA mutant CHT in HEK293 cells | Q9GZV3;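 active = initial fluorescence not abnormally high and integrated response B-score, plate-corrected, over 3 SD above library mean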
Target sequence (Q9GZV3 whole entry, looked up): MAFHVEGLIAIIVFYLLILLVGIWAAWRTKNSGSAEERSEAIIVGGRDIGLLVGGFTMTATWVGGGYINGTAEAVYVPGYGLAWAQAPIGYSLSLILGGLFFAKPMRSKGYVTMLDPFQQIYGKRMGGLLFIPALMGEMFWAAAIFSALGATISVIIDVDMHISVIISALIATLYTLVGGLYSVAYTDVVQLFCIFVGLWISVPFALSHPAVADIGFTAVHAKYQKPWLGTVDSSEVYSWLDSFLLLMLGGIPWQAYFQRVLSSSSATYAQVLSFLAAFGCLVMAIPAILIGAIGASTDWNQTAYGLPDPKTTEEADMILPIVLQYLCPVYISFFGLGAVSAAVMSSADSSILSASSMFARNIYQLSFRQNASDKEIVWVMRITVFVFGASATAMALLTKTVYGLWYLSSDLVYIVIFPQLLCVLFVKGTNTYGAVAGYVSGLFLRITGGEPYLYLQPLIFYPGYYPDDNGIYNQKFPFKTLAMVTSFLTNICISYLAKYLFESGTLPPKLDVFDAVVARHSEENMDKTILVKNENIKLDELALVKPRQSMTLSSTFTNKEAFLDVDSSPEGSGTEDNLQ
CHT inh – inhibits the human high affinity choline transporter. Q9GZV3. 0.86% of 310,000 active. B-score at 10 µM. CHT-expressing cells, membrane potential dye, choline response; hits give low values. AID 488975;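 active = B-score over 3 SD under the library average, and starting fluorescence ratio not unusually high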;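 note: choline stimulus applied at its EC90 after an EC20 pre-addition; B-score computed on integrated fluorescence ratio after choline addition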
MIN6 prolif-2 – MIN6 beta-cell replication induction, confirmed. 920 tested, under 10 active. proliferation increase, % at 50 µM. AID 463095. MIN6 beta-cell proliferation, ATPlite luminescence, 48 h; cells kept in 0.2% serum; scaled between 0.2% and 10% serum. shares compounds with MIN6 prolif-1;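 active = proliferation increase above 40% at any of the four tested concentrations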
An asterisk follows results filed as active; i = inactive; · = no result given. An excerpt weighted towards active compounds, which were near 1.7% of everything screened.

SMILES	H9c2 TAG inh	MIN6 prolif-1	CHT allo act	CHT inh	MIN6 prolif-2
Cc1ccsc1C(C(=O)NC(C)(C)C)N(Cc1ccco1)C(=O)c1csnn1 (centres undefined)	·	10.2*	i	i	-0.4
Cc1cc(C)c(S(=O)(=O)N2CCCOC2CNC(=O)C(=O)NCc2ccncc2)c(C)c1 (centres undefined)	·	0.0	i	i	·
Cc1c(C)n(CC(O)CN2CCOCC2)c2ccccc12 (centres undefined)	·	-0.9	i	i	·
Cc1cc(NC(=O)C2CCCN2C(=O)Nc2cccc(Cl)c2)ccc1-n1cnnn1 (centres undefined)	9.2	-1.9	i	i	·
COc1ccc(NC(=O)C2CCN(S(=O)(=O)c3ccc(Cl)c(C(F)(F)F)c3)CC2)cn1	13.4	·	·	·	·
O=C(Cc1ccccc1)Nc1cccc(C(=O)O)c1O	·	1.7	i	i	·
COc1ccc(/C=N/NC(=O)c2cnccn2)cc1O	·	0.0*	i	i	0.3
COc1ccc(C(=O)NC2CCCCCC2)cc1OC1CCN(C(C)=O)CC1	·	-2.0	i	i	·
CC(Sc1nnc(C2CC2)n1-c1ccccc1)C(=O)N1CCCC1 (centres undefined)	-1.8	3.4	·	·	·
COc1ccc(N2CCN(CCNC(=O)Nc3ccc(C)cc3Cl)CC2)cc1	·	-2.4	i	i	·
CCOC(=O)c1ccccc1OCc1cc(/C=N/n2cncn2)ccc1OC	4.3	7.8*	i	i	2.0
CCC(Sc1nc2ccsc2c(=O)n1Cc1ccc(C(=O)O)cc1)C(=O)Nc1cc(Cl)ccc1C (centres undefined)	13.5	·	·	·	·
COC(=O)c1ccc(CNC(=O)COC(=O)C23CC4CC(CC(C4)C2)C3)cc1	·	-1.8	i	i	·
Cc1ccc2c(c1)cc(CN(Cc1ccc3c(c1)OCO3)C(=O)c1ccccc1)c1nnnn12	-4.4	8.0*	i	i	-2.6
O=C(CSC1=N/C(=C/c2ccco2)C(=O)N1c1ccc(OC(F)F)cc1)NC1CCS(=O)(=O)C1 (centres undefined)	5.2	-0.4	i	i	·
CC(=O)Nc1ccc(SCC(=O)c2cc(C)n(-c3ccccc3)c2C)cc1	·	-3.2	i	i	·
CC(C)Nc1nc(NC(C)(C)C)nc(Oc2ccc(=O)n(C)n2)n1	4.4	7.4*	i	i	3.9
COCCCn1c(C(=O)NC2CCCCC2C)cc2c(=O)n3cccc(C)c3nc21 (centres undefined)	·	4.9*	i	i	-6.3
CCOC(=O)N1CCN(Cc2cc(=O)oc3cc4c(cc23)CCC4)CC1	·	-3.7	i	i	·
COC(=O)c1cc2nc(-c3ccc(C)cc3)cc(C(F)(F)F)n2n1	·	-3.5	i	i	·
O=C(NC1CCN(Cc2ccccc2)CC1)c1ccccc1	·	8.2*	i	i	-0.9
O=C(O)c1cc(-c2ccccc2Cl)n(-c2ccc(F)cc2)n1	·	8.0*	i	i	-1.7
O=C(Nc1cccc2ccccc12)c1ccc2sc([C@@H]3O[C@H](CO)[C@H](O)[C@H](O)[C@H]3O)nc2c1	9.4	·	·	·	·
O=C(CSc1ccncc1)Nc1ccc2ccccc2c1	-13.6	-1.9	i	i	·
Cc1ccc(S(=O)(=O)NCc2csc(-c3cccs3)n2)cc1	-9.5	0.6	i	i	·
SMILES	H9c2 TAG inh	MIN6 prolif-1	CHT allo act	CHT inh	MIN6 prolif-2
Cc1n[nH]c(C)c1S(=O)(=O)N1CCCC(C(=O)N2CCc3ccccc32)C1 (centres undefined)	6.0	3.6	i	i	·
Cc1ccc(S(=O)(=O)NCc2ccc(C(=O)N3CCN(c4ccc([N+](=O)[O-])cc4)CC3)cc2)cc1	·	-2.9	i	i	·
COc1ccc(CNc2cc(C)ccc2C)c(OC)c1OC	·	9.2*	i	i	-4.4
COc1ccc(N2CCc3c(C)nc4c(OC)cc(OC)cc4c32)cc1	39.0	-5.4	i	i	·
Clc1ccccc1-c1nn2c(-c3ccncc3)nnc2s1	·	3.8	i	i	·
CC(C)(C)N(NC(=O)OCc1ccccc1)C(=O)c1ccccc1Cl	·	0.0*	i	i	-4.2
CCOn1c(=O)c(-c2cc3ccccc3o2)[n+]([O-])c2ccccc21	0.2	6.8*	i	i	0.0
Cc1ccc(OCC(=O)N2CC3(C)CC2CC(C)(C)C3)cc1 (centres undefined)	-2.8	6.8*	i	i	-5.6
Cc1cc(C)nc(NS(=O)(=O)c2ccc(NC(=O)CCN3C(=O)c4ccccc4C3=O)cc2)n1	·	8.2*	i	i	0.0
Cc1ccc(C)c(-n2c(-c3csc(C)c3C)n[nH]c2=S)c1	·	0.0	i	i	·
CC(C)Oc1cc(F)ccc1-c1cc(C(=O)NCc2ccccn2)[nH]n1	-19.2	·	·	·	·
CC(C)CCN(C(=S)NC(=O)C1CCCCC1)c1c(N)n(Cc2ccccc2)c(=O)[nH]c1=O	6.0	-1.7	i	i	·
CC(C)OP(=O)(c1ccc(N(C)C)cc1)C(O)c1ccc(Br)cc1 (centres undefined)	·	9.0*	i	i	-1.0
CCCCN(C(=O)Cc1ccc(S(=O)(=O)N2CCOCC2)s1)c1c(N)n(CC(C)C)c(=O)[nH]c1=O	9.2	-1.7	·	·	·
CCOC(=O)C1=C(COC(=O)/C=C/c2ccc(OC)cc2OC)NC(=O)NC1C (centres undefined)	-7.1	13.1*	i	i	1.6
O=C1Nc2ccc(S(=O)(=O)N3CCCC3)c3ccc(S(=O)(=O)N4CCCC4)c1c23	-11.2	9.2*	i	i	4.6
COC(=O)c1ccc(SC)cn1	2.2	10.6*	i	i	0.1
O=C(c1ccco1)N1CCCC(c2nc3c(nnn3Cc3c(Cl)cccc3Cl)c(=O)[nH]2)C1 (centres undefined)	·	8.4*	i	i	-5.8
CCN(C(=O)CN1C(=S)NC(C)(C)CC1C)c1ccc(C)c(C)c1 (centres undefined)	-30.9	9.3*	i	i	-1.6
CCc1noc(C)c1C(=O)N1CCN(S(=O)(=O)c2c(C)c(C)cc(C)c2C)CC1	-5.8	14.0*	i	i	-1.7
O=CNc1cc(-c2ccc(C(=O)NC3CC3)cc2)cn2c(-c3ccccc3)cnc12	13.7	·	·	·	·
O=C1c2ccccc2-c2c1cccc2C(=O)N1CCCCCC1	·	0.3	i	i	·
CCOC(=O)Cn1c(=O)n(Cc2ccco2)c(=O)c2ccc(C(=O)NC3CCCC3)cc21	-13.4	12.5*	i	i	-1.0
O=[N+]([O-])c1ccc(N2CCCC2)cc1NC1CC1	·	11.3*	i	i	-1.9
Cc1cccc(C)c1OCC(=O)Nn1c(COc2ccccc2)nc2ccccc2c1=O	·	18.7*	i	i	2.6
CCCn1c(SCC(=O)c2c(C)[nH]c(C)c2C(=O)OCC)nc2ccccc21	·	6.8*	i	i	-3.8
C[N+](C)(CC#Cc1ccccc1)CC(=O)c1ccccc1	·	1.4	i	i	·
COC(=O)c1ccccc1NC(=O)CSc1ccc(C)cc1	-111.3	7.3*	i	i	-6.5
Cc1cc(NC(=O)c2c(-c3c(Cl)cccc3Cl)noc2C)n(C)n1	-0.2	6.8*	i	i	2.3
CCOC(=O)C(=CNc1ccccc1N1CCOCC1)C(=O)OCC	9.5	6.0*	i	i	3.5

Screening results (PubChem BioAssay)
